Test results from PubChem BioAssay (NCATS).
Records with an inconclusive call do not appear. Activity calls are given as the source filed them. The call rests on the fitted dose curve; in most records, active means well fitted inhibition curve with a large enough effect; inconclusive means small, poorly fitted or top-dose-only effect; inactive means flat fitted curve, though single readings scatter.

Tests used:
Assay in all cases: qHTS profiling for inhibitors of Plasmodium falciparum proliferation (AID 504749); further: nearly all actives have a fitted effect of over 60% in size
Conditions in all cases: P. falciparum in erythrocytes, SYBR Green DNA, 72 h; series mostly up to 28.7 µM
CP269 = tested on: CP269
Outline: (§1)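 P. falciparum-infected erythrocytes (0.3% parasitemia, 2.5% hematocrit) incubated with compound 72 h at 37 C, 5% CO2. Parasite DNA detected by SYBR Green after lysis, overnight at room temperature; normalised to 0.29 uM artemisinin and DMSO.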

CP286 = tested on: CP286
Outline: as §1

CP291 = tested on: CP291
Outline: as §1

CP297 = tested on: CP297
Outline: as §1

CP335 = tested on: CP335
Outline: as §1

DFO2036 = tested on: DFO2036
Outline: as §1

DIV14 = tested on: DIV14
Outline: as §1

DIV17 = tested on: DIV17
Outline: as §1

DIV30 = tested on: DIV30
Outline: as §1

Dd2 = tested on: Dd2
Outline: as §1

ECU = tested on: ECU
Outline: as §1

GB4 = tested on: GB4
Outline: as §1

ICS = tested on: ICS
Outline: as §1

CP315 = tested on: CP315
Outline: as §1

CP329 = tested on: CP329
Outline: as §1

FAB9 = tested on: FAB9
Outline: as §1

HB3 = tested on: HB3
Outline: as §1

CP305 = tested on: CP305
Outline: as §1

CP325 = tested on: CP325
Outline: as §1

CP268 = tested on: CP268
Outline: as §1

Measured: Potency
Potency means the concentration at half of the fitted maximal effect.

CN1CCC(=C2c3ccccc3Sc3ccccc32)CC1
active: CP269 13.5 µM | CP286 11.2 µM | CP291 9.53 µM | CP297 8.49 µM | CP335 12 µM | DFO2036 10 µM | DIV14 7.57 µM | DIV17 12 µM | DIV30 9.53 µM | Dd2 4.47 µM | ECU 7.08 µM | GB4 3.38 µM | ICS 5.62 µM

CCCCCCCCCCOCC(O)CN (stereo not given)
active: DIV14 10.7 µM | Dd2 12.6 µM | GB4 9.53 µM | ICS 11.2 µM
inactive: CP269 | CP315 | CP329 | DFO2036 | FAB9 | HB3

CCN(CCCc1ccccc1)CCCc1ccccc1
active: Dd2 3.16 µM
inactive: CP305 | CP315 | CP329 | DFO2036 | ECU | FAB9 | HB3

CCCOC(C(=O)OC1CCN(C)CC1)(c1ccccc1)c1ccccc1
inactive: CP297 | CP315 | CP329 | DFO2036 | FAB9
active: DIV14 7.57 µM | DIV17 7.57 µM | Dd2 12.6 µM | ECU 10 µM | ICS 7.94 µM

COc1ccc(CN2CCN(C(c3ccc(F)cc3)c3ccc(F)cc3)CC2)c(OC)c1OC
active: CP269 15.1 µM | CP286 7.08 µM | CP325 16.9 µM | CP335 6.01 µM | DIV14 12 µM | DIV17 12 µM | DIV30 16.9 µM | Dd2 7.94 µM | ECU 12.6 µM | GB4 9.53 µM | HB3 11.2 µM | ICS 2.24 µM

CN(C)CCOc1ccccc1Cc1ccccc1
active: CP297 4.26 µM | DFO2036 6.31 µM | DIV14 8.49 µM | DIV17 10.7 µM | Dd2 5.01 µM
inactive: CP315 | DIV30 | FAB9 | HB3

CCCCCCCCCCCCCCNCCO
active: CP286 3.55 µM | DFO2036 17.8 µM | Dd2 10 µM | HB3 10 µM | ICS 6.31 µM
inactive: CP269 | CP291 | CP315 | CP325 | CP329 | CP335 | DIV30 | FAB9

NC(CS)C(=O)O (stereo not given)
active: DFO2036 12.6 µM | DIV14 6.75 µM | DIV17 9.53 µM | DIV30 16.9 µM | HB3 8.91 µM | ICS 2 µM
inactive: CP315 | CP329

CN(C)C(=S)SC(=S)N(C)C
active: CP269 10.7 µM | CP286 11.2 µM | CP305 15.1 µM | CP325 15.1 µM | CP335 8.49 µM | DFO2036 10 µM | DIV14 13.5 µM | DIV30 12 µM | Dd2 7.08 µM | ECU 1.12 µM | GB4 13.5 µM | HB3 5.01 µM | ICS 5.01 µM

C[C@@H](CN(C)C)CN1c2ccccc2Sc2ccccc21
inactive: CP286 | CP291 | CP297 | CP305 | CP315 | CP325 | CP335 | DFO2036 | ECU | FAB9 | HB3

CC(O)(P(=O)(O)O)P(=O)(O)O
not listed: CP291 | CP297 | DIV14 | DIV17 | GB4 | CP305 | CP325 | CP268
inactive: all other assays above

CN(C(=O)CN(CCO)CC(=O)N(C)C(C)(C)Cc1ccccc1)C(C)(C)Cc1ccccc1
not listed: CP286 | CP335 | DIV14 | DIV17 | GB4 | ICS | CP268
inactive: all other assays above

OC(CCN1CCCCC1)(c1ccccc1)c1ccccc1
inactive: ECU | FAB9 | HB3
active: CP286 11.2 µM | CP297 6.01 µM | DIV14 4.26 µM | DIV17 6.75 µM | Dd2 10 µM | GB4 6.75 µM | ICS 12.6 µM

Clc1ccc2c(c1)CCc1cccnc1C2=C1CCNCC1
active: CP286 10 µM | DIV14 7.57 µM | DIV17 9.53 µM | DIV30 16.9 µM | Dd2 4.47 µM | ICS 11.2 µM
inactive: DFO2036 | FAB9 | HB3

c1ccc(CNCCNCc2ccccc2)cc1
inactive: CP315 | CP329 | FAB9 | HB3
active: CP297 12 µM | DIV14 3.79 µM | DIV17 6.01 µM | Dd2 11.2 µM | ECU 11.2 µM

Cc1cc(N)c2cc(NC(=O)Nc3ccc4nc(C)cc(N)c4c3)ccc2n1
active: CP269 2.39 µM | CP286 4.47 µM | CP291 4.26 µM | CP297 4.78 µM | CP305 3.79 µM | CP315 7.57 µM | CP329 1.69 µM | CP335 7.57 µM | DFO2036 5.62 µM | DIV14 13.5 µM | DIV17 10.7 µM | DIV30 6.01 µM | Dd2 0.891 µM | ECU 10 µM | FAB9 5.01 µM | GB4 7.57 µM | HB3 4.47 µM | ICS 5.01 µM

CNCCC(Oc1ccccc1C)c1ccccc1 (stereo not given)
active: DIV14 6.01 µM | DIV17 6.75 µM | Dd2 7.08 µM
not listed: DIV30 | ICS | CP329 | CP305 | CP268
inactive: all other assays above

CC(C)=CCC1C(=O)N(c2ccccc2)N(c2ccccc2)C1=O
inactive: CP268 | CP315 | FAB9

O=C1OCCN1/N=C/c1ccc([N+](=O)[O-])o1
inactive: CP269 | CP297 | CP315 | CP325 | CP329
active: Dd2 11.2 µM | ICS 7.94 µM

O=c1c(-c2ccccc2)c1-c1ccccc1
active: CP286 7.94 µM | DIV17 10.7 µM | Dd2 10 µM | GB4 10.7 µM | HB3 11.2 µM | ICS 4.47 µM

Oc1c(I)cc(I)c2cccnc12
inactive: DIV14 | ECU | FAB9

CN(C)CCCOc1nn(Cc2ccccc2)c2ccccc12
not listed: CP291 | CP335 | DIV14 | DIV17 | Dd2 | GB4 | CP268
inactive: all other assays above

CCCN1CCCC[C@H]1C(=O)Nc1c(C)cccc1C
active: GB4 15.1 µM
not listed: CP297 | CP335 | DIV14 | DIV17 | Dd2 | CP305 | CP325 | CP268
inactive: all other assays above

N[C@H](CO)C(=O)O
not listed: CP268
inactive: all other assays above

c1ccc(-c2ccc(C(c3ccccc3)n3ccnc3)cc2)cc1 (stereo not given)
active: CP297 6.75 µM | CP315 16.9 µM | DIV14 9.53 µM | DIV17 10.7 µM | DIV30 12 µM | Dd2 7.94 µM | ECU 3.55 µM | GB4 8.49 µM | HB3 10 µM | ICS 2.24 µM

COc1c(C)c2c(c(O)c1C/C=C(\C)CCC(=O)O)C(=O)OC2
active: CP269 5.1 µM | CP286 3.16 µM | CP291 4.05 µM | CP297 5.1 µM | CP305 4.05 µM | CP329 6.42 µM | CP335 3.22 µM | DFO2036 2.51 µM | DIV14 6.42 µM | DIV17 6.42 µM | DIV30 5.1 µM | Dd2 3.55 µM | ECU 5.01 µM | GB4 5.1 µM | ICS 3.55 µM

NC(=O)C(=O)N/N=C/c1ccc([N+](=O)[O-])o1
inactive: CP286 | CP335 | DFO2036 | Dd2 | ECU | FAB9 | HB3 | ICS
active: CP329 15.1 µM

C=C(CC)C(=O)c1ccc(OCC(=O)O)c(Cl)c1Cl
active: CP286 10 µM | Dd2 11.2 µM | ICS 10 µM
inactive: CP297 | CP325
